# Source: ChEMBL document CHEMBL3988442, “University of Dundee, Small-Polar-MMV Screening Library” (2021)
# How the values were obtained:
# [1] = target: T1, Aspartate--tRNA(Asp/Asn) ligase (Mycobacterium tuberculosis (strain ATCC 25618 / H37Rv)) (UniProt P9WFW3); assay: Assay for Asp RNA synthetase-1 from Mycobacterium tuberculosis; type: functional; design: scale not given: direction of the effect not stated beside the values; settings: 30 µM; note: in the data most compounds retested in dose-response had high values
# T1 sequence (whole entry): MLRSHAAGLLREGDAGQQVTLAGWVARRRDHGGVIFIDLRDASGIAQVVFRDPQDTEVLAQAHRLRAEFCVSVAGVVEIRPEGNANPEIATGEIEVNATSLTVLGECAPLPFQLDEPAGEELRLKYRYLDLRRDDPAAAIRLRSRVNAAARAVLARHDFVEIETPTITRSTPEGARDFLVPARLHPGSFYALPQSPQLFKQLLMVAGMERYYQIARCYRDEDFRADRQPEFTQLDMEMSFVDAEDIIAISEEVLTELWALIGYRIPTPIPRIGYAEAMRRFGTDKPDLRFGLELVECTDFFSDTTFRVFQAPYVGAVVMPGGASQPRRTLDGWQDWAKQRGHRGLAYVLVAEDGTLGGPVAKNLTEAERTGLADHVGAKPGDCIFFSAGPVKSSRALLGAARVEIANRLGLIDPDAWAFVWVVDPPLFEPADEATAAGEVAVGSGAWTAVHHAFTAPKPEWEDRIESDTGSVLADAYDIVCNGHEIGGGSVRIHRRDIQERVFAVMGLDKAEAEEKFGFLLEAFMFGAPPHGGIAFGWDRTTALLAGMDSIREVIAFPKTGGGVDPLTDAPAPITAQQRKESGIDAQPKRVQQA
# [2] = target: Shiga toxin 2 (Escherichia coli O157:H7) (UniProt P09385+P09386); assay: E. coli 0.157:H7 Shiga Toxin SOP - stx2 screening assay; type: functional; design: scale not given: direction of the effect not stated beside the values; settings: 30 µM
Compound,Percent Effect [1],Percent Effect [2]
c1cnn(Cc2cn3c(n2)CN(Cc2nccs2)CC3)c1,-2.35%,-23.5%
COc1ccc(CN2C[C@H](OCC3CCOCC3)[C@H]3COC[C@H]32)cc1,-1.6%,1.49%
c1cc(-c2noc(CN3CCn4c(nnc4C4CC4)C3)n2)co1,-0.544%,0.987%
CC(=O)NC(C)(C)C(=O)Nc1ncc(Cc2ccc(C)c(F)c2)s1,-1.27%,-15.4%
COc1cccc(COCC(O)CN2CC(n3cccn3)C2)c1 (stereo not given),-2.41%,16.5%
CC(=O)N1CCC(c2nccnc2Oc2ccccc2)CC1,-0.819%,-5.88%
CC(=O)N1CCN(Cc2csc(-c3cnn(C)c3)n2)CC1,-1.03%,-1.47%
CCc1nc(CN2CCN(C(=O)c3cnccn3)CC2)cs1,-2.04%,-21.2%
CCn1ccnc1CN1CCN(C(C)C(=O)NC2CCCCC2)CC1 (stereo not given),-1.01%,22%
Cc1cc(C(=O)N2C[C@@H]3COC[C@]3(c3nnc(C4CC4)o3)C2)on1,2.94%,-27.3%
CN(C)C(=O)CS(=O)(=O)Cc1cc(Cl)c2c(c1)OCCCO2,4.36%,29.6%
COCC(=O)N1CCC(c2nccnc2Oc2cccnc2C)CC1,3.02%,6.27%
c1ccc(OCc2nnc3n2CCN(CC2CCOCC2)C3)nc1,10.1%,7.95%
CC(C)N1CC(C(=O)NCCOc2ccc3c(c2)OCO3)CC1=O (stereo not given),-3.6%,13.8%
Cc1noc(C2CCN(C(=O)c3ccc(NC4CC4)nc3)CC2)n1,1.21%,-7.73%
COc1ccc(NC(=O)C(c2cccc(F)c2)N2CCOCC2)cc1 (stereo not given),5.63%,-8.77%
Cc1ccc(CN2CC[C@H]3OCC[C@@H](C(=O)NC4CC4)[C@@H]3C2)o1,4.6%,-6.37%
CN(c1ccc(C(=O)NCCCN2CCOCC2)c(Cl)c1)S(C)(=O)=O,-4.13%,-32.5%
Cc1cccc(COC[C@@H]2CC[C@H]3[C@H](CCN3Cc3ccco3)O2)n1,-0.843%,-16.8%
C1CC(c2noc(C3CC3)n2)CN(Cc2noc(C3CC3)n2)C1 (stereo not given),-1.05%,6.22%
CCn1ncnc1C1CC(=O)NCc2nc3ccccn3c21 (stereo not given),-2.72%,2.83%
O=C1CCC2(CCCN(c3ncc(F)cn3)CC2)N1CC1CC1 (stereo not given),-1.91%,-3.81%
CS(=O)(=O)NCCCN1CCCC1Cc1ccccc1 (stereo not given),-3.08%,-0.572%
CC1(C)CC(N(Cc2ccccc2)Cc2cccnc2)CC(C)(C)N1,-4.09%,-6.83%
Cc1ccc(NC(=O)c2n[nH]c(-n3cnnc3)n2)cc1C,4.15%,-18.5%

Compound,Percent Effect [1],Percent Effect [2]
CCN1CCN(CC(O)c2ccc(F)cc2)CC1 (stereo not given),-6.48%,19.4%
CN1CCN(C[C@@H]2CN(C(=O)c3ccccc3C#N)C[C@@H]2CO)CC1,-1.09%,-8.04%
O=C(NCCNC(=O)N1CCC(c2ccccc2)C1)C1CC1 (stereo not given),-0.747%,-19.2%
Cc1cc(C(=O)N2CCc3ncc(CN4CCOCC4)n3CC2)no1,-4.02%,-7.88%
COc1cc(C(=O)NS(=O)(=O)c2cccc(C#N)c2)ccc1C,-2.04%,-1.16%
COCCc1noc(CN2CCc3nn(C(C)C)c(=O)cc3C2)n1,-0.0281%,19.6%
CN(C)c1ccc(CCNC(=O)NCc2ccc(N(C)C)nc2)cc1,2.84%,5.6%
Cc1n[nH]c(C)c1C1CCCN1C(=O)CNC(=O)C(C)(C)C (stereo not given),1.09%,-19.5%
CC(C(=O)NCCN1CCCCCC1)n1cncn1 (stereo not given),-4.21%,-27.3%
Cc1cc(C(=O)N2C[C@@H]3[C@@H](C2)OCC(=O)N3CC2CC2)no1,9.42%,-55.2%
COc1ccc(C2CC(=O)Nc3c2nc2n3CCCC2)cc1O (stereo not given),-2%,-3.52%
COc1ccccc1Oc1ncccc1CNC(=O)C(C)N1CCCC1 (stereo not given),-0.0279%,6.37%
COc1ccc2c(c1)OC1(CCN(Cc3ccc(F)cc3)CC1)CC2=O,-5.55%,17.6%
Cc1cnn(CCNCc2ccccc2OCc2cccnc2)c1,4.5%,-8.49%
O=C(CCCOc1ccc(F)cc1)N1CCCC(n2cccn2)C1 (stereo not given),-0.115%,7.54%
CCOCCn1c(=O)[nH]c2cc(C(=O)N(C)Cc3nc(C)cs3)ccc21,1.06%,-4.35%
Cc1cc(C)n(CC2CN(CCOc3cccc(F)c3)CCO2)n1 (stereo not given),3.93%,36.7%
Cc1ccc(Oc2ccc(NC(=O)NCC3CCOC3)cn2)cc1C (stereo not given),0.322%,-6.2%
O=C(NCc1ccccc1CN1CCC(O)CC1)Nc1ccncc1,-0.167%,-42%
CCn1cc(CN(C)S(=O)(=O)c2cnn(CC)c2C)c(C)n1,-3.81%,3.32%
Cc1ccc(C(=O)N(C)Cc2cc(Br)cs2)c(=O)[nH]1,0.749%,-3.88%
Cc1ccc(NC(=O)c2cc(S(=O)(=O)N3CCCCC3)c[nH]2)cc1F,1.97%,17.8%
Cc1cc2c(=O)n3c(nc2s1)CCN(Cc1cnc(C(C)C)nc1)CC3,6.6%,14.8%
CNC(=O)[C@H]1CO[C@H]2CCN(Cc3ccc4ccccc4n3)C[C@H]2C1,2.46%,-3.36%
COc1cccc(CN(C)C(=O)Nc2ccc3c(c2)OCCO3)c1,16.5%,-9.02%

Compound,Percent Effect [1],Percent Effect [2]
Cc1nc(N2CCOCC2)nc2c1CCN(Cc1cccnc1)CC2,2.91%,-7%
COc1ccccc1OCC(=O)NS(=O)(=O)c1ccc(Br)s1,2.43%,-0.0881%
Cc1ccc(Cc2cnc(NC(=O)C3CNC(=O)N3)s2)cc1F (stereo not given),-6.24%,-17.9%
CC(=O)NCCC1CCCCN1S(=O)(=O)c1cccc(C#N)c1 (stereo not given),-1.28%,-30%
CC1CN(CC(=O)Nc2nncs2)CCN1Cc1nccn1C (stereo not given),4.22%,12.1%
CC(C)OCCCN1CCCC(c2nc3ccccc3n2C(C)C)C1 (stereo not given),6.04%,-18.5%
Cc1nn(C(C)C)c(C)c1NC(=O)c1ccncc1,-0.479%,-15.8%
COc1cccc(CN(C)S(=O)(=O)N2CCOCC2)c1,-0.479%,9.56%
O=C(Nc1cn[nH]c1)c1ccc(O)nc1,-1.37%,30.3%
CN(C)[C@H]1CCCCN(C(=O)CCc2csc(N)n2)C1,-1.18%,3.47%
c1ccc(-n2ncc(CN3CCCC3Cn3cccn3)n2)cc1 (stereo not given),-5.28%,2.57%
CCCc1cc(C(=O)N(C)Cc2cnc3ccccc3n2)n(C)n1,8.2%,-6.99%
COCCOc1cccc(C(=O)N2CCCC(n3ccnc3C)C2)c1 (stereo not given),-2.52%,-16%
Cn1ccc(CN2CCC(c3ccccc3)CC2)cc1=O,4.58%,-3.12%
COc1ccc(CN2CC[C@@H](O)[C@@H]2Cc2ccccc2)cc1,-0.406%,-47%
CN(C)C(=O)CN1CCCCC1c1nc(N)ncc1-c1cccc(F)c1 (stereo not given),-1.78%,-2.08%
c1ccc2c(N3CCCC3Cn3cccn3)ncnc2c1 (stereo not given),0%,-23.1%
Cc1cc(C)n(CCCNC(=O)C(C)NC(=O)c2ccccc2Cl)n1 (stereo not given),1.92%,-4.43%
CS(=O)(=O)c1ccc(CNC(=O)N2CCC(c3ccccc3)CC2)cc1,-2.06%,7.64%
CC(C)c1nnc2n1CCN(C(=O)c1ccc(-n3cnnc3)cc1)C2,-3.86%,-19.9%
Cc1n[nH]c(C2CN(C(=O)Cn3ccccc3=O)CCO2)n1 (stereo not given),-3.22%,10.2%
COCC(NC(=O)c1cc[nH]n1)c1cccc(C(F)(F)F)c1 (stereo not given),-7.45%,-7.89%
Cn1cc(CNCC2Cn3nnc(-c4ccccc4)c3CO2)cn1 (stereo not given),5.57%,-42.7%
O=C(NCc1cnc2n1CCN(Cc1ccsc1)CC2)C1CCC1,3.57%,4.16%
N#Cc1c(C2CC2)cc(-c2ccc(O)cc2)nc1N,-1.42%,15.9%

Compound,Percent Effect [1],Percent Effect [2]
CNC(=O)c1cc2c(nc1NCC1CC1)CCN(S(=O)(=O)C1CC1)CC2,7.68%,-5.47%
O=S(=O)(c1cccnc1)N1CCN(CCn2ccnc2)CC1,-4.66%,-38.1%
Cc1cccc(-n2cc(C(=O)N3CCCC(n4ccnc4)C3)nn2)c1 (stereo not given),1.58%,7.71%
CN(C)CC(=O)N1CCCC2(CCC(=O)N(CCc3c[nH]cn3)C2)C1 (stereo not given),0.773%,-43.1%
CCOCCCn1c(NC(=O)c2cnn(C)c2)nc2ccccc21,-2.49%,22.6%
COc1ccccc1CN1CCC2(CC1)CC(Oc1ccccn1)CO2 (stereo not given),1.6%,-0.702%
CC(Cn1cccn1)NCc1csc(-c2ccccc2F)n1 (stereo not given),-4.2%,-6.96%
Cc1ccc(CN(Cc2ccccn2)C2CC(C)(C)NC(C)(C)C2)s1,-5.4%,15.6%
Cc1cc(CN2CCN(C(=O)c3sccc3C(C)C)CC2)no1,0.346%,7.17%
CC(=O)N1CCN(C(=O)CCCc2nc(C(C)C)no2)CC1,5.17%,-7.36%
Cc1nc(C(=O)N2CCc3c(nc(-c4ccncc4)[nH]c3=O)C2)cs1,0.783%,13.5%
CC(C)[C@H](NC(=O)NC1CCS(=O)(=O)C1)C(=O)NCc1ccccc1Cl (stereo not given in full),0.145%,-30%
CSc1ccc(NS(=O)(=O)c2cnn(C)c2)cn1,1.57%,-7.54%
Cc1nc(C)c2c(n1)CCN(C(=O)CC1CC1)CC2,-2.64%,-5.99%
COc1ccc(-n2nnc(C(=O)NC(C)C)c2C2CC2)cc1,-4.62%,10.4%
O=C(NCCC(=O)N1CCCCCC1)c1c(O)cc(F)cc1F,-0.98%,-11.1%
CCc1nc(C)c([C@H]2CN(C)C[C@@H]2C(=O)Nc2ccc(OC)cc2)[nH]1,-1.19%,9.62%
Cc1ccc(CNC(=O)CN2CCCC(Cn3cncn3)C2)s1 (stereo not given),-2.78%,-43.9%
COc1ccc(CC(=O)N2CCCN(c3ccc(C#N)cc3)CC2)cc1,5.93%,-7.8%
COCc1nc(C(=O)N2CCCCC2Cn2cc(C)cn2)cs1 (stereo not given),0.0865%,5.33%
Cc1cccnc1CN(C)CC1(O)CCCN(CC2CCCCC2)C1=O (stereo not given),-0.871%,2.24%
CCOC(=O)N1CCN(C(=O)c2sc(-c3ccc(F)cc3)nc2C)CC1,-0.364%,8.24%
Cc1oc(C)c(C(=O)NCc2ccccc2S(=O)(=O)N(C)C)c1C,-6.28%,37.9%
Cc1nc(CN(C)C2CCN(CC(=O)NC3CCOCC3)C2)no1 (stereo not given),-1.22%,17.1%
CCc1cnc(N2C[C@H]3C[C@H](C(=O)N(C)C)[C@@H](C2)O3)nc1,-1.86%,-0.162%
